Compound activity from PubChem.
CFTR F508del cor = correctors of CFTR F508del function in bronchial epithelial cells; CFBE cells, YFP halide quenching; stimulated with forskolin plus potentiator P3; % fluorescence drop versus neutral controls; activity (quench increase), % at 7.58 µM; 350,000 tested, 0.36% active;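 active = mean added fluorescence quench of at least 8% versus neutral control, with both replicates also reaching 8%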;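 note: cells transiently co-express mutant CFTR-F508del with the halide-sensitive YFP; corrector assay measuring rescue of mutant channel to the surface after 24 h compound exposure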
Casp6 inh = inhibitors of human caspase-6; P55212; purified caspase-6, Z-VEID-R110 cleavage fluorescence; inhibition, % at 12.5 µM; 350,000 tested, 0.53% active; AID 686996;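 active = mean inhibition across replicates at least about 35%, with every replicate also reaching that limit, limit read from the data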
Target sequence (P55212 24-179 limits assumed): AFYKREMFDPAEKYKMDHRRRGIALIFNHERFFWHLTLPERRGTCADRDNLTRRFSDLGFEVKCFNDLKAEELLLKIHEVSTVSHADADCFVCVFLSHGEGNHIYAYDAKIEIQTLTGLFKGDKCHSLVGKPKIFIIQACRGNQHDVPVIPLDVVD
Target sequence (P55212 194-293 limits assumed): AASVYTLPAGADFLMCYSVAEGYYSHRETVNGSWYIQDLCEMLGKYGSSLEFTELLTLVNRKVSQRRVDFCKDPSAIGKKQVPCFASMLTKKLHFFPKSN
HIV Env fusion = HIV envelope-mediated fusion inhibition. HeLa-JRFL Env/CEM21 cell fusion, luciferase. inhibition, % at 12.3 µM. 360,000 tested, 1.1% active. AID 651610;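 active = mean replicate inhibition score of at least 50 and every replicate individually at or above 50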
NSD2 inh = blocks human histone methyltransferase NSD2 | O96028 | NSD2 peptide methylation, AlphaScreen, 120 min | inhibition, % at 12.5 µM | 310,000 tested, 0.54% active | AID 743445; in the data active = inhibition above about 50%
ALR inh = blocks human ALR sulfhydryl oxidase activity; purified ALR, DTT oxidation, H2O2 HRP-luminol luminescence; 290,000 tested, 3.8% active; P55789; inhibition, % (no concentration beside the values);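 active = mean replicate inhibition above about 79%, with every replicate also reaching it, limit read from the data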
Target sequence (P55789 whole entry, looked up): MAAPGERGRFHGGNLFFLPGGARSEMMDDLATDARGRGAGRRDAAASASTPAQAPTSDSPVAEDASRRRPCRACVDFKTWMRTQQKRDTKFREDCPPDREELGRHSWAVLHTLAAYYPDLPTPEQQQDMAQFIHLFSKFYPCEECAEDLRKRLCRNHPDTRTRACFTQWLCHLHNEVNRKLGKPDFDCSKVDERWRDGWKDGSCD
PglD DTNB = blocks C. jejuni PglD acetyltransferase activity | purified PglD enzyme, DTNB colorimetric CoA detection | inhibition, % at 12.5 µM | 360,000 tested, 0.098% active | AID 602405; in the data active = inhibition above about 16%, passing the limit was not always enough
AlphaScreen art = AlphaScreen assay artifact in NSD2 counter-screen. shares compounds with NSD2 inh. AlphaScreen artifact counterscreen, preloaded methylated H4 peptide. AC35, µM (series often up to 10 µM). 1,500 tested, 9.4% active; call rule not given here
Large screens that a line does not name were inactive (follow-up assays come after a bar, where shown). A selection: hits, their analogues and other compounds. The true share with any hit is near 4.1%.

COc1ccc(CC2=CC(=O)c3ccccc3C2=O)cc1	NSD2 inh 55 | AlphaScreen art inactive
COc1ccc(NC(=O)N(C)C[C@@H]2Oc3c(NS(=O)(=O)c4ccccc4)cccc3C(=O)N([C@H](C)CO)C[C@H]2C)cc1	none (no result: Casp6 inh, NSD2 inh, ALR inh, PglD DTNB)
CC1(C)NC(=O)N(CCOCCOc2c(Cl)cc(Cl)cc2Cl)C1=O	NSD2 inh 124.9 (no result: CFTR F508del cor, Casp6 inh) | AlphaScreen art inactive
O=C(CCN1CCCCC1)N[C@@H]1C=C[C@H](CC(=O)N2CCC(Cc3ccccc3)CC2)O[C@@H]1CO	none (no result: NSD2 inh, ALR inh)
O=c1[nH][nH]c(C(F)(F)F)c1C=Nc1ccccc1	none (no result: CFTR F508del cor, Casp6 inh)
COc1ccc(C(=O)N(Cc2cccs2)C2CCS(=O)(=O)C2)cc1 (stereo unspecified)	NSD2 inh 100 | AlphaScreen art inactive
COc1ccc(S(=O)(=O)N2CCCCC2)cc1NC(=O)Cc1ccsc1	NSD2 inh 51.0 | AlphaScreen art inactive
CCC1(c2ccc(F)cc2)NC(=O)N(CC(=O)N(CCC#N)c2ccccc2)C1=O (stereo unspecified)	NSD2 inh 60 (no result: ALR inh) | AlphaScreen art inactive
CCCCn1c(Cn2nc(C(=O)O)c3ccccc3c2=O)nc2cc(S(N)(=O)=O)ccc21	NSD2 inh 102 | AlphaScreen art inactive
CNCCCC1Sc2ccccc2Oc2ccccc21 (stereo unspecified)	NSD2 inh 72 (no result: CFTR F508del cor, Casp6 inh) | AlphaScreen art inactive
CCn1c(CSCc2ccc(Cl)cc2)n[nH]c1=S	none (no result: PglD DTNB)
C[C@@H]1CN([C@@H](C)CO)C(=O)Cc2cc(NS(=O)(=O)c3ccccc3)ccc2O[C@H]1CN(C)S(=O)(=O)c1ccc(Cl)cc1	none (no result: Casp6 inh, NSD2 inh, ALR inh)
O=C(N[C@@H]1CC[C@H](CCNS(=O)(=O)c2cccc(Cl)c2)O[C@H]1CO)c1ccccc1	none (no result: NSD2 inh, ALR inh)
O=C1CC(C(=O)N2CCc3ccccc32)CN1c1ccccc1 (stereo unspecified)	NSD2 inh 80.2 | AlphaScreen art inactive
COCC(=O)Nc1ccc2c(c1)C(=O)N(C)[C@H]1CC[C@H](CC(=O)NC3CCCC3)O[C@@H]1CO2	none (no result: Casp6 inh, NSD2 inh, ALR inh)
O=C(CNc1ccc(F)cc1)N/N=C/c1c(O)ccc2ccccc12	NSD2 inh 70 (no result: PglD DTNB) | AlphaScreen art inactive
O=C(Nc1sc2c(c1C(=O)O)CCCC2)c1cccs1	none (no result: CFTR F508del cor, Casp6 inh)
COc1cccc(OCc2nc(-c3cccc([N+](=O)[O-])c3)no2)c1	none (no result: PglD DTNB)
COC1=CC(=O)C(OC)=C(OC)C1=O	NSD2 inh 101 (no result: ALR inh) | AlphaScreen art inactive
O=C(/C=C/c1ccccc1O)c1ccco1	none (no result: ALR inh)
Cc1cccc(NC(=O)CCN2CCCCC2)c1	NSD2 inh 66.1 | AlphaScreen art inactive
CC1CC(C)(C)N2C(=O)C3(Nc4ccccc4S3)c3cccc1c32 (stereo unspecified)	none (no result: CFTR F508del cor, Casp6 inh, HIV Env fusion)
CCCCn1c(NC(=O)c2ccccc2)c(C#N)c2nc3ccccc3nc21	NSD2 inh 162 (no result: CFTR F508del cor, Casp6 inh, ALR inh) | AlphaScreen art inactive
COc1ccc(-n2cccc2/C=C2/NC(=O)N(c3cccc(Cl)c3)C2=O)cc1	none (no result: CFTR F508del cor, PglD DTNB)
Cc1ccc(C(=O)NCC(=O)OCN2C(=O)c3ccccc3C2=O)cc1C	none (no result: HIV Env fusion, PglD DTNB)
CN1C(=O)/C(=C/c2ccc(-c3ccccc3[N+](=O)[O-])o2)SC1=Nc1ccc(Cl)c(C(=O)O)c1	NSD2 inh 117 (no result: CFTR F508del cor, Casp6 inh, HIV Env fusion) | AlphaScreen art inactive
C[C@H]1CN([C@@H](C)CO)C(=O)c2cc(-c3cccnc3)cnc2O[C@@H]1CN(C)Cc1ccc(-c2ccccc2)cc1	none (no result: NSD2 inh, ALR inh)
O=Cc1ccc(OC(=O)C2CC(=O)N(c3ccc(F)cc3)C2)cc1 (stereo unspecified)	NSD2 inh 124.5 (no result: CFTR F508del cor, Casp6 inh) | AlphaScreen art inactive
Oc1cccc2c(NC(=S)Nc3ccc(OC(F)F)cc3)cccc12	Casp6 inh 81, NSD2 inh 92 (no result: PglD DTNB) | AlphaScreen art inactive
O=C(CCN1C(=O)/C(=C\C=C\c2ccccc2)SC1=S)Nc1cccc(C(=O)O)c1	none
CCCCc1ccc(NC(=O)CSc2nc(=O)n(CCN(CC)CC)c3c2CCCC3)cc1	NSD2 inh 66, ALR inh 98 | AlphaScreen art inactive
Cc1ccc(C(=O)NCCn2c(N)c(C#N)c3nc4ccccc4nc32)cc1	NSD2 inh 55 (no result: CFTR F508del cor, Casp6 inh) | AlphaScreen art inactive
Cc1ccc(-c2ccccc2[C@@H]2C[C@H]3CN(C)C(=O)[C@]34CCCN24)o1	none
COCC(=O)Nc1ccc(N(C)C)cc1	none (no result: CFTR F508del cor, Casp6 inh, ALR inh, PglD DTNB)
Cc1ccccc1N=C1NC(=O)/C(=C/c2cccn2-c2cccc(C(=O)O)c2)S1	NSD2 inh 80.2 (no result: Casp6 inh, ALR inh, PglD DTNB) | AlphaScreen art inactive
COc1ccc(-c2nc(NC(=O)Cn3cnnn3)sc2C)cc1	none (no result: ALR inh)
COC(=O)/C(C#N)=C/c1ccc(OC(=O)c2ccccn2)cc1	none (no result: CFTR F508del cor, PglD DTNB)
O=C(NCc1ccc(Cl)cc1)c1ccc(S(=O)(=O)N2CCCCC2)cc1	NSD2 inh 52.5 | AlphaScreen art inactive
COCC(=O)N1[C@H](CO)[C@H](c2ccc(-c3ccccc3OC)cc2)C12CN(C(C)=O)C2	none (no result: HIV Env fusion, NSD2 inh, ALR inh, PglD DTNB)
N#Cc1c(NC(=O)c2ccc(Br)o2)n(-c2ccccc2)c2nc3ccccc3nc12	Casp6 inh 46, NSD2 inh 177 | AlphaScreen art inactive
COc1cc2[nH]c(Cl)c([N+](=O)[O-])c2cc1OC	Casp6 inh 49, NSD2 inh 95 | AlphaScreen art inactive
Cc1noc(C)c1NC(=O)N[C@H]1CC[C@@H](CC(=O)Nc2ccc(-c3ccccc3)cc2)O[C@@H]1CO	none (no result: NSD2 inh, ALR inh)
O=Cc1ccc(-c2nc3ccccc3s2)o1	none
CNC(=O)C[C@H]1CC[C@H]2[C@@H](COC[C@H](O)CN2C(=O)Nc2ccc3c(c2)OCO3)O1	none (no result: Casp6 inh, HIV Env fusion, NSD2 inh, ALR inh)
CO[C@H]1CN(C)C(=O)c2ccc(NC(=O)c3cnccn3)cc2OC[C@H](C)N(CC2CC2)C[C@H]1C	none (no result: HIV Env fusion, NSD2 inh, ALR inh, PglD DTNB)
C/C(=N\NC(=O)CSc1nc2ccccc2o1)c1ccc(O)cc1	NSD2 inh 51.2, ALR inh 99.1 | AlphaScreen art inactive
Cc1ccc(S(=O)(=O)N[C@H]2CC[C@H](CC(=O)NCCCN(C)C)O[C@H]2CO)cc1	none (no result: HIV Env fusion, NSD2 inh, ALR inh)
Cc1c(N(C)C)nc2ccccc2c1N	none (no result: CFTR F508del cor, Casp6 inh, HIV Env fusion)
O=C(C[C@H]1CC[C@@H]2[C@H](COC[C@@H](O)CN2C(=O)Nc2ccc(Cl)c(Cl)c2)O1)NCc1ccncc1	none (no result: NSD2 inh, ALR inh)
COc1cc(/C=C/c2nc3ccccc3c(=O)[nH]2)cc(Cl)c1O	NSD2 inh 82 | AlphaScreen art inactive
O=C(C[C@@H]1CC[C@H](NC(=O)Nc2ccccc2F)[C@H](CO)O1)NCc1ccc(Cl)cc1	none (no result: NSD2 inh, ALR inh)
CC(Nc1cccc2ccccc12)C(=O)N/N=C/c1ccccn1 (stereo unspecified)	NSD2 inh 131.7 (no result: CFTR F508del cor, Casp6 inh, HIV Env fusion, ALR inh) | AlphaScreen art inactive
